Results on 8 compounds are retold here after PubChem BioAssay.

Assay [1] has as its system Plasmodium falciparum Sir2 (PF13_0152, Sir2A). Nature of the assay: pfSir2 binders on small-molecule microarrays, primary screen, biochemical, small-molecule microarray, 635 nm fluorescence (AID 1098).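 Note: score merges spot fluorescence intensity with its signal-to-noise ratio.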 The conditions noted are these: small-molecule microarray binding, fluorescence 635 nm; higher = more signal.
The nature of assay [2]: small-molecule microarray binders of probe aDKK1, primary screen, biochemical, biotinylated probe, 635/667 nm fluorescence (AID 1099).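 Note: score merges 667nm spot fluorescence with signal to noise across triplicate slides.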 Particulars: higher = more signal.
Assay [3] is described as follows: small-molecule microarray binders of probe aCHRDL2, primary screen, biochemical, biotinylated probe, 635/667 nm fluorescence (AID 1100). Particulars: higher = more signal.
Assay [4] can be described thus: splicing luciferase reporter signal modulators, primary screen, spliceosome inhibition project, cell-based, HEK293, splice +/- reporter (AID 1101).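 Note: HEK293 cells carrying a splicing-competent luciferase reporter gene; test concentration not given here.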 Particulars: luminescence, 24 h, higher = more signal, called active from +8 up or from −8 down. (Reporter assays use an easily measured gene product as a stand-in for the process of interest.)
For assay [5], the target named is Fibroblast growth factor 10 (Homo sapiens) (UniProt O15520). Nature of the assay: FGF10 binders on small-molecule microarrays, primary screen, biochemical, small-molecule microarray, 635 nm fluorescence (AID 1102). The conditions noted are these: FGF10 binding, fluorescence 635 nm, higher = more signal.
Sequence of Fibroblast growth factor 10 (Homo sapiens) (O15520 whole entry, looked up): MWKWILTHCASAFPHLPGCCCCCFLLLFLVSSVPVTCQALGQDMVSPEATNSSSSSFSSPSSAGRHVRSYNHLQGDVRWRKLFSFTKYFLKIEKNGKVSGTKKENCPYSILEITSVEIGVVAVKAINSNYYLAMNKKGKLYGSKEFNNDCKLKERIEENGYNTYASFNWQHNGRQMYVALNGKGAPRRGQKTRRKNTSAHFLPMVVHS
The test system of assay [6] is glycogen synthase kinase-3 (GSK3A per assay name; protocol says GSK3B). The assay is described as follows: GSK3 binders on small-molecule microarrays, primary screen, biochemical, small-molecule microarray, 635 nm fluorescence, GSK3A (AID 1103). Note: the record names both GSK3A and GSK3B. Particulars: small-molecule microarray binding, fluorescence 635 nm; higher = more signal.
The target in assay [7] is Epidermal growth factor receptor (Homo sapiens) (UniProt P00533). The assay is described as follows: EGFR binders on small-molecule microarrays, primary screen, biochemical, small-molecule microarray, 635 nm fluorescence (AID 1104).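 Note: score merges 667 nm emission intensity with spot signal to noise over triplicate slides.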 Particulars: EGFR binding, higher = more signal.
Sequence of Epidermal growth factor receptor (Homo sapiens) (P00533 whole entry, looked up): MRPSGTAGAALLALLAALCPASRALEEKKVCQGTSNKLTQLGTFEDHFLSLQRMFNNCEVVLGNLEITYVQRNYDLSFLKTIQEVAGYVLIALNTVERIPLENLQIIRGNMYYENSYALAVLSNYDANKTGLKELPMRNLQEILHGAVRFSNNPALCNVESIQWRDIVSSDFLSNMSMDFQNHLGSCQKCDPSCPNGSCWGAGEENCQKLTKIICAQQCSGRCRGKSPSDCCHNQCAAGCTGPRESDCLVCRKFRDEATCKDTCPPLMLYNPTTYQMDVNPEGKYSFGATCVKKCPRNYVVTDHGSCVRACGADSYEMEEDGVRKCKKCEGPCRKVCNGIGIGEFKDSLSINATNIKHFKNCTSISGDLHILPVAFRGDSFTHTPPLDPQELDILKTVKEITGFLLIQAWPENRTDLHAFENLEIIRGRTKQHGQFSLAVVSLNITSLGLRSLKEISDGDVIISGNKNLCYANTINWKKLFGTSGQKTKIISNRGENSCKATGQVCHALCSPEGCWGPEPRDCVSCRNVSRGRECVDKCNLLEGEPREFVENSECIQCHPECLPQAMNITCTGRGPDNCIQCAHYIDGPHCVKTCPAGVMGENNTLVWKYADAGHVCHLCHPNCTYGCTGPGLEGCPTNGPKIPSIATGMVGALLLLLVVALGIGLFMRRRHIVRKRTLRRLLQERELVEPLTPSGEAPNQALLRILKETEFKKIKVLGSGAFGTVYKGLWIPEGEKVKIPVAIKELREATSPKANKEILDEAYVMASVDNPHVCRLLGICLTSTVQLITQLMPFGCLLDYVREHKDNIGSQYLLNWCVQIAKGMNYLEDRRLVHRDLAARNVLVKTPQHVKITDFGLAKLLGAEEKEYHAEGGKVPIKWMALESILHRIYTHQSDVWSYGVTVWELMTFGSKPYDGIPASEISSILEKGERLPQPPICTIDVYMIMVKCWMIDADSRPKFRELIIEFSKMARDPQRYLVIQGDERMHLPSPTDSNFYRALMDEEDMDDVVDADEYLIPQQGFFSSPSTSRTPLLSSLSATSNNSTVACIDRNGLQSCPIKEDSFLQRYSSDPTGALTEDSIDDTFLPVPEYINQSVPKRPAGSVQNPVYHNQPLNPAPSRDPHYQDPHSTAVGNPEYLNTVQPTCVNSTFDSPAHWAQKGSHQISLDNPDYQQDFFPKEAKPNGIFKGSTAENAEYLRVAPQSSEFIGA
For assay [8], the target named is Follistatin-related protein 3 (Homo sapiens) (UniProt O95633). Nature of the assay: FSTL3 binders on small-molecule microarrays, primary screen, biochemical, small-molecule microarray, 635 nm fluorescence (AID 1105).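 Note: score merges emission near 667 nm and signal to noise per printed spot across three slides.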 Particulars: FSTL3 binding, higher = more signal.
Sequence of Follistatin-related protein 3 (Homo sapiens) (O95633 whole entry, looked up): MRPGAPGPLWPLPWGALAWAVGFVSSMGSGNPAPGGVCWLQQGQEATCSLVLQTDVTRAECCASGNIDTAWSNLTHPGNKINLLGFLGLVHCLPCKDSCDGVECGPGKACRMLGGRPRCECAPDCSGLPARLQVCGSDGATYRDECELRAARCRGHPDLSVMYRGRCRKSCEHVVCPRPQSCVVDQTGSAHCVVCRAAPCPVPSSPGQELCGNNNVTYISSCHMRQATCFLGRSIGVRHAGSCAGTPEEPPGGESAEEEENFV
Assay [9] deals with Dickkopf-related protein 1 (Homo sapiens) (UniProt O94907). Nature of the assay: DKK1 binders on small-molecule microarrays, primary screen, biochemical, small-molecule microarray, 635 nm fluorescence scan (AID 1106).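 Note: score merges emission near 667 nm with signal to noise over three replicate slides.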 The conditions noted are these: DKK1 binding, higher = more signal.
Sequence of Dickkopf-related protein 1 (Homo sapiens) (O94907 whole entry, looked up): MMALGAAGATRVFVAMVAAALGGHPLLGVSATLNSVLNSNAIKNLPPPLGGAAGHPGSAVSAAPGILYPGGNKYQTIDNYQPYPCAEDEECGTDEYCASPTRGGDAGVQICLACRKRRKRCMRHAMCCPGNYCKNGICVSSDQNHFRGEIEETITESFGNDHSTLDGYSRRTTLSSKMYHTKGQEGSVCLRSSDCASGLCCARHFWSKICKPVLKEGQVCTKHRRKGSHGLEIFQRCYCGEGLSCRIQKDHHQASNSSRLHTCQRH
For assay [10], the system named is Inhibin beta A chain (activin A). The assay is described as follows: INHBA (activin A) binders on microarrays, primary screen, biochemical, small-molecule microarray, 635 nm fluorescence scan (AID 1107).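 Note: mouse activin A protein probed at 4.33 µg/mL on printed slides; score merges bound-protein fluorescence near 667 nm with spot signal-to-noise.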 The conditions noted are these: small-molecule microarray binding, higher = more signal.
Assay [11] concerns Human papillomavirus type 1a protein E7 (residues 44-93). The assay is described as follows: HPV1a E7 fragment binders on microarrays, primary screen, biochemical, small-molecule microarray, residues 44-93, 635 nm fluorescence (AID 1108).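 Note: E7 fragment applied at 1 µg/mL in TBST for 1 h at 4 C; score combines spot fluorescence with its signal to noise ratio.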 Particulars: small-molecule microarray binding, fluorescence 635 nm; higher = more signal.
Assay [12] is described as follows: modulators of HCV replicon luciferase signal, primary screen, HCV replication inhibitor project, Huh7 cells, luciferase reporter (AID 1109).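 Note: huh7 hepatoma cells harbouring a luciferase neomycin HCV replicon reporter; luciferase luminescence as measure of HCV replicon replication; test concentration not given here.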 The conditions noted are these: 48 h, higher = more signal. For orientation: In antiviral work, replicon cells carry a viral genome segment that copies itself.
Assay [13] has as its target Left-right determination factor 2 (Homo sapiens) (UniProt O00292). The assay is described as follows: LEFTY2 binders on small-molecule microarrays, primary screen, biochemical, small-molecule microarray, 635 nm fluorescence scan (AID 1110). Particulars: LEFTY2 binding, higher = more signal.
Assay [14] deals with Calmodulin-1 (Homo sapiens) (UniProt P0DP23). Nature of the assay: CALM1 binders on microarrays, EGTA buffer, profiling panel, biochemical, small-molecule microarray, Cy5-labelled CALM1 (AID 1111).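 Note: labelled calmodulin applied in Tris saline Tween buffer holding calcium plus EGTA and DTT.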 Particulars: Cy5-CALM1 binding fluorescence, higher = more signal.
The target is the same in assay [15]. Nature of the assay: calcium-bound CALM1 binders on microarrays, profiling panel, artefact control for SMM control-protein annotation, biochemical, small-molecule microarray, Cy5-labelled CALM1, plus calcium (AID 1112).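 Note: score merges spot fluorescence with signal to noise from triplicate slides.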 Particulars: Cy5-CALM1 binding fluorescence, higher = more signal.
A short description of assay [16]: small-molecule microarray binders of probe aWnt5a, primary screen, biochemical, biotinylated probe, 635/667 nm fluorescence (AID 1113).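 Note: score merges 667 nm fluorescence intensity with signal-to-noise per printed feature.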 Particulars: higher = more signal.
Assay [17] can be described thus: small-molecule microarray binders of probe aShh, primary screen, biochemical, biotinylated probe, 635/667 nm fluorescence (AID 1114).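 Note: probe is biotin-labelled aShh protein from a stem cell growth factor screen; measures binding of labelled protein to compounds printed on the slide; score merges feature fluorescence at 667 nm with signal-to-noise.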 The conditions noted are these: higher = more signal.
Assay [18] in a line: small-molecule microarray binders of probe aNog, primary screen, biochemical, biotinylated probe, 635/667 nm fluorescence (AID 1115).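 Note: probe is biotinylated aNog protein used at 0.15 µg/mL for 1 h at 4 C; z-score combines 667 nm fluorescence of each spot with its signal to noise.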 The conditions noted are these: higher = more signal.
Assay [19] has as its target Torsin-1A-interacting protein 1 (Homo sapiens) (UniProt Q5JTV8). Nature of the assay: LAP1 binders from COS7 cell lysate, primary screen, small-molecule microarray, 635/667 nm fluorescence (AID 1116). The conditions noted are these: COS7-hLAP1 lysate binding, 635 nm fluorescence, higher = more signal.
Assay [20] deals with Alpha-bungarotoxin (Bungarus multicinctus) (UniProt P60615). Nature of the assay: alpha-bungarotoxin binders on microarray, profiling panel, artefact control for SMM control protein annotation, biochemical, small-molecule microarray, Alexa647 label, 635/667 nm fluorescence (AID 1117). Particulars: alpha-BTX-A647 binding fluorescence, higher = more signal.
Sequence of Alpha-bungarotoxin (Bungarus multicinctus) (P60615 whole entry, looked up): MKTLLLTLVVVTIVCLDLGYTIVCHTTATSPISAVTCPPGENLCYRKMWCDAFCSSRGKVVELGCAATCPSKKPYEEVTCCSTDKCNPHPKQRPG

SMILES strings stand for the structures. Activity calls are given as the source filed them.

Sequence of Left-right determination factor 2 (Homo sapiens) (O00292 whole entry, looked up): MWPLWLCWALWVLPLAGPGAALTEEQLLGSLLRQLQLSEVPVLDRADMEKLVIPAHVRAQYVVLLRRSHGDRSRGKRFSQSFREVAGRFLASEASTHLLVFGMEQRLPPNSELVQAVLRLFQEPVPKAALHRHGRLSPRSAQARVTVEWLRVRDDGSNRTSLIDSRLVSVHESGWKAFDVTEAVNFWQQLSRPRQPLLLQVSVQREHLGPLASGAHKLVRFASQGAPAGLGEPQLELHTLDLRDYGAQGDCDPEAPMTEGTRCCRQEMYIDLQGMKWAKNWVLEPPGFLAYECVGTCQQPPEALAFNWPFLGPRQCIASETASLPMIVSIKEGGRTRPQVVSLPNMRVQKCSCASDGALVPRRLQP
Sequence of Torsin-1A-interacting protein 1 (Homo sapiens) (Q5JTV8 whole entry, looked up): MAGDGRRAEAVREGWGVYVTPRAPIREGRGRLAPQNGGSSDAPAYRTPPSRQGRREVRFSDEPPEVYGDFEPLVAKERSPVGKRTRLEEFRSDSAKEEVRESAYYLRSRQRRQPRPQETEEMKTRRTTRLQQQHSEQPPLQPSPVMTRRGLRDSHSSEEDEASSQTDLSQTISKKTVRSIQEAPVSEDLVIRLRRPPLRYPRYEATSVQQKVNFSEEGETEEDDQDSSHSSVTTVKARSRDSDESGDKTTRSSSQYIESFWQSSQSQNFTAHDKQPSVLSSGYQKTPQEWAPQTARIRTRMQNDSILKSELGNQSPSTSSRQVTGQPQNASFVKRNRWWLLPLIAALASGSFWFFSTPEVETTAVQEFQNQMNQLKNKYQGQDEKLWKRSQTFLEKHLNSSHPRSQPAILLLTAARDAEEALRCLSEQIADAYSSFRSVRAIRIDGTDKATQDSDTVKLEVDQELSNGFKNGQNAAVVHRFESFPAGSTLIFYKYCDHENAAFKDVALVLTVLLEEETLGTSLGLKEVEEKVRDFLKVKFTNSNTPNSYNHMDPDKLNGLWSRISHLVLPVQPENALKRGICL

As to `CS(=O)(=O)CCOC(=O)C1=CC(CCCO)=CC(c2ccc(CN3CCCC3)cc2)N(Cc2cccc(OC(F)(F)F)c2)C=C1C(=O)OCCS(C)(=O)=O` (stereo not given), the composite z-score in assay [1] was found to be 1.02; in [2] it was 0.275; in assay [3], 0.367; in assay [5], 1.19; in assay [6], 0.997; in [7], 0.582. In addition, the composite z-score in [8] stood at 0.945; in [9] it was 0.468; in [10], 1.32; in assay [11] it was 1.22; in assay [13], 0.558; in assay [14], 0.784. Also, the composite z-score is 0.217 in [15]; 0.133 in assay [16]; 0.0434 in assay [17]; -0.149 in assay [18]; 1.17 in assay [19]; 0.822 in [20]. Moreover, the values for the z-score in assay [4] and in assay [12] were 0.0999 (inactive) and -2.99, respectively.

As to `C=CC[C@]1(C(=O)N2CCOCC2)N=C(c2ccc(OCCCO)cc2)O[C@H]1c1ccccc1N=[N+]=[N-]`, the composite z-score is 0.945 in assay [1]; 0.779 in assay [2]; 1.17 in [3]; 0.95 in assay [5]; 1.29 in assay [6]; 0.23 in [7]. Further, the composite z-score in assay [8] was 0.673; in [9], -0.201; in [10], 1.09; in [11] it was 1.47; in [13], 0.258; in assay [14], 1.47. Besides, the composite z-score came to 0.667 in assay [15]; 0.0839 in assay [16]; 0.308 in [17]; 1.76 in assay [18]; 1.9 in [19]; 0.92 in assay [20]. In addition, the figures for the z-score in assay [4] and in [12] were -1.23 (inactive) and -1.43, respectively.

`COc1ccc([Si](C)(C)[C@H]2[C@H](CCO)O[C@@]3(C(=O)N(Cc4ccccc4)c4ccc(N5CCCCC5=O)cc43)[C@@H]2C)cc1`: the composite z-score in [1] is 1.06; in [2], -0.0725; in assay [3] it was 0.104; in assay [5], 0.884; in assay [6], 0.737; in assay [7] it was 0.199. Besides, the composite z-score is 0.579 in [8]; -0.0075 in assay [9]; 0.301 in assay [10]; 0.668 in [11]; -0.161 in assay [13]; 0.674 in assay [14]. For the same compound, the composite z-score was 0.167 in [15]; -0.0685 in [16]; -0.156 in assay [17]; -0.135 in [18]; 0.652 in assay [19]; 0.883 in assay [20]. The z-score is -2.11 (inactive) in assay [4] and -5.03 in assay [12].

As to `COC(=O)[C@@]1(Cc2ccccc2)[C@H]2c3cc(C(=O)N(C)C)n(Cc4ccc(OC)c(OC)c4)c3C[C@H]2CN1C(=O)c1ccccc1`, the composite z-score is 0.0313 in [1]; 0.905 in assay [2]; 0.94 in assay [3]; 1.44 in assay [5]; 0.454 in assay [6]; 0.568 in assay [7]. Moreover, the composite z-score in [8] was 0.609; in assay [9], -0.833; in assay [10] it was 0.67; in assay [11] it was 1.46; in [13], -0.394; in assay [14], 1.71. Besides, the composite z-score in [15] was 0.873; in [16] it was 0.229; in assay [17], 0.187; in assay [18] it was 2.35; in assay [19] it was 1.1; in [20], 1.07. Also, the z-score in [4] was -4.08 (inactive); in assay [12] it was -2.35.

Regarding `COc1ccc([Si](C)(C)[C@@H]2[C@@H](CCn3cc(CCO)nn3)O[C@]3(C(=O)N(Cc4cccc(N5C(=O)c6cccc7cccc5c67)c4)c4ccccc43)[C@H]2C)cc1`, the composite z-score in assay [1] is 0.686; in assay [2], -0.212; in assay [3] it was -0.197; in assay [5], 0.648; in [6] it was 0.433; in assay [7] it was 0.0345. The composite z-score in [8] is 0.922; in [9] it was 0.135; in assay [10], 0.546; in assay [11], 1.37; in assay [13], -0.0227; in assay [14], 0.911. The composite z-score is 0.506 in assay [15]; -0.0256 in assay [16]; -0.0192 in [17]; 0.406 in assay [18]; 0.868 in assay [19]; 0.664 in assay [20]. Besides, the z-score was -1.23 (inactive) in assay [4] and -5.22 in assay [12].

For the compound `CN(C)CCCC[C@@H]1NC(=O)[C@H]2C[C@@H](C(=O)NCCCCCN)[C@@H](c3cccc(OCCO)c3)N2C1=O`, the composite z-score in [1] was found to be 1.11; in assay [2], 1.33; in assay [3] it was 1.04; in assay [5], 1.2; in [6], 1.06; in [7] it was 0.0076. Also, the composite z-score in assay [8] turned out to be 0.0876; in assay [9], 0.453; in [10], 1.41; in [11] it was 0.474; in assay [13] it was 0.669; in assay [14], 2.22. In addition, the composite z-score turned out to be 1.51 in [15]; 0.233 in assay [16]; 0.351 in [17]; 0.863 in assay [18]; 2.53 in assay [19]; 1.44 in assay [20]. For the same compound, the figures for the z-score in assay [4] and in [12] were 0.0522 (inactive) and 0.0761, respectively.

Regarding `O=C1N(CCS(=O)(=O)c2ccccc2)c2ccccc2[C@@H]2OC(c3ccc(OCCCO)cc3)=N[C@]12Cc1ccccc1`, the composite z-score was determined as 1.49 in assay [1]; 0.0733 in assay [2]; 0.393 in assay [3]; 0.379 in assay [5]; 1.28 in assay [6]; 0.542 in [7]. Besides, the composite z-score worked out at 1.29 in assay [8]; 0.432 in [9]; 0.995 in assay [10]; 1.34 in assay [11]; 0.248 in [13]; 0.835 in assay [14]. Also, the composite z-score in [15] was -0.387; in assay [16], -0.124; in assay [17] it was -0.24; in assay [18], -0.12; in [19] it was 0.309; in [20] it was 1.32. The z-score in assay [4] was -0.917 (inactive); in assay [12], -1.94.

As for `CN(C)C(=O)[C@]1(Cc2ccccc2)N=C(c2ccc(OCCCO)cc2)O[C@@H]1c1ccccc1N=[N+]=[N-]`, the composite z-score is 0.684 in assay [1]; 0.74 in [2]; 1.05 in [3]; 1.5 in assay [5]; 1.3 in assay [6]; 0.382 in assay [7]. The composite z-score in assay [8] was determined as 0.817; in assay [9], 0.173; in assay [10] it was 1.25; in assay [11], 1.4; in assay [13], 0.357; in [14], 1.63. Besides, the composite z-score in assay [15] was 0.393; in assay [16] it was 0.0926; in [17], 0.398; in assay [18], -0.0332; in assay [19], 2.01; in assay [20], 1.37. The z-score in [4] was -0.968 (inactive); in [12], -2.58.
